Only some compounds are listed: those with a hit (about 19% of all), similar ones and a draw of the others.
HT1080 IDH1KD tx: toxicity to HT-1080 IDH1 knockdown cells (counter line). 360,000 compounds, 2% hits. Potency, µM (series often up to 46.1 µM), for the others: at the top dose activity, negative = toxicity, most hits filed as cytotoxic. HT-1080 IDH1 knockdown viability, ATP luminescence, 48 h. AID 686971;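 further: potency means the concentration at half of the fitted maximal effect; 0% = DMSO wells and -100% = cell-free medium wells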
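HT-1080-IDH1KD cells (IDH1 knocked down), 750/well in RPMI with 5% FBS, treated with compound 48 h at 37 degrees C. Viability by CellTiter-Glo luminescence, normalised to DMSO and no-cell wells; concentration-response curves classed.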
TDP1 cell noCPT: qHTS for Inhibitors of human tyrosyl-DNA phosphodiesterase 1 (TDP1): qHTS in cells in absence of CPT; Potency, µM (series often up to 46.2 µM), for inactives: at the top dose activity change, negative = growth inhibition, hits mostly inhibitors; 420,000 compounds, 15% hits; DT40 Tdp1-/- hTDP1 cells, no CPT, ATP luminescence, 48 h; further: potency means the concentration at half of the fitted maximal effect; nearly all actives have a fitted effect of over 55% in size
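Luminescent ATP content (CellTiter-Glo) served as the growth readout. Knockout chicken DT40 cells expressing human TDP1 were exposed to compounds without camptothecin for a minimum 48 hr at 37 °C.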
DT40 TDP1 CPT: growth inhibition of DT40 Tdp1-/-;hTDP1 cells with camptothecin (screen for TDP1 inhibitors); chicken DT40 Tdp1-/-;hTDP1 cells + 20 nM CPT, ATP luminescence, 48 h; Potency, µM (series often up to 46.2 µM), for inactives: at the highest dose activity change, negative = growth inhibition, most hits filed as inhibitors; 420,000 compounds, 12% hits; AID 686979; further: potency means the concentration at half of the fitted maximal effect; nearly all actives have a fitted effect of over 55% in size
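Cell growth measured by CellTiter-Glo luminescence after a minimum 48 h, 37 C compound exposure with 20 nM CPT in Tdp1-knockout DT40 cells stably expressing hTDP1, seeded 400/well; qHTS titration format.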
IL-1B inflam inh: inflammasome signaling inhibition, IL-1 beta readout. 360,000 compounds, 4.7% hits. AID 743279. THP-1 LPS/ATP IL-1B secretion, AlphaLISA, 16 h; stronger effect = lower value. activity change, % at 57.5 µM; in the data active means activity change below about -50%; inconclusive means mostly about -30% to -49%
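Secreted IL-1B measured by AlphaLISA bead assay after 16 h compound exposure of THP-1 cells; compounds (final up to 57.5 uM) added 1 h before LPS (250 ng/mL) and ATP (1.25 mM) stimulation; lower signal means less secretion.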
ELG1 DNA repair: blocks ELG1-dependent DNA repair in HEK293T cells. HEK293T ELG1-luciferase reporter, luminescence, 16 h; DNA damage induced by 5-fluorouridine. Potency, µM (titrated, usually from 46.1 µM), for the others: top-dose activity change, negative = inhibition, hits mostly inhibitors. 330,000 compounds, 2.3% hits; further: potency means the concentration at half of the fitted maximal effect; nearly all actives have a fitted effect of over 55% in size
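Reporter activity after DNA damage by 5-fluorouridine is monitored. Compound-treated cells incubate 16 hr at 37 °C, then ONE-Glo is added for 30 min before luminescence reading.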
HT1080NT lethal: kills 2HG-producing HT-1080-NT fibrosarcoma cells; Potency, µM (top dose mostly 46.1 µM), for the others: top-dose activity, negative = less viability, most hits filed as cytotoxic; 360,000 compounds, 1.6% hits; HT-1080-NT fibrosarcoma viability, CellTiter-Glo ATP luminescence, 48 h;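 further: NT is the 2HG producing partner of a matched IDH1 knockdown line; potency means the concentration at half of the fitted maximal effect; 0% = DMSO-treated cells and -100% = media-only wells without cells; nearly all actives have a fitted effect of over 55% in size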
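Compounds were tested in concentration-response format on HT-1080-NT cells for 48 hours at 37 degrees C. Cell viability came from CellTiter-Glo luminescence; curves were classified by r2, response magnitude and activity.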
* marks the source's active call; other numbers are inactive results; ? = inconclusive; nt = no result given. Unless noted, the call rests on the fitted dose curve; in most records, active means well fitted curve in the direction sought with a large enough effect; inconclusive means small, poorly fitted or top-dose-only effect, or another doubt; inactive means no such curve, though single readings can be large; an effect the other way counts as inactive or inconclusive. Unless noted, on the % scale 0 is the no-effect control and ±100 the full control effect.

SMILES	HT1080 IDH1KD tx	TDP1 cell noCPT	DT40 TDP1 CPT	IL-1B inflam inh	ELG1 DNA repair	HT1080NT lethal
O=C(CSc1nc2ccccc2c(=O)[nH]1)Nc1ccc([N+](=O)[O-])cc1	9.2µM*	?	?	1	18µM*	?
COCCNC(=O)C1CCC(CNS(=O)(=O)c2ccc3c(c2)CC(C)N3C(C)=O)CC1 (centres undefined)	nt	-11%	-9%	nt	nt	nt
CSc1cccc(Nc2cc(C(=O)NCCCN(C)c3ccccc3)c3ccccc3n2)c1	nt	13µM*	15µM*	nt	nt	nt
COc1ccc(C2(C(=O)Nc3ccc(OC)cc3OC)CCCC2)cc1	13%	23µM*	13µM*	19	?	8%
C=CCc1ccccc1OCC(=O)N/N=C/c1ccc(OC(C)=O)cc1OC(C)=O	?	6.5µM*	5.8µM*	57	?	-30%
COc1ccccc1N1CCN(C(=O)NCc2cccc(C(F)(F)F)c2)CC1	-2%	?	1%	-8	-11%	-18%
O=C(CSc1nncc(=O)[nH]1)NC1CCCCC1	19%	3%	-4%	5	25%	14%
Cc1ccc(-n2c(-c3ccc(Br)cc3)c[n+]3c2CCc2ccc4cccnc4c2-3)cc1	4µM*	0.29µM*	0.29µM*	-105*	?	?
CCOc1ccccc1OCCCOc1ccc([N+](=O)[O-])cc1Cl	-3%	23µM*	-74%	-23	?	-1%
Cc1cccc(N2CCN(S(=O)(=O)c3ccc4oc(=O)c5ncn(C)c5c4c3)CC2C)c1 (centres undefined)	nt	4%	-11%	nt	nt	nt
O=C(OCc1cccc(Cl)c1)c1cc(S(=O)(=O)N2CCCCC2)ccc1N1CCOCC1	-21%	29µM*	16µM*	0	?	-14%
O=C(CNCC1(N2CCOCC2)CCCCC1)Nc1ccc(Cl)cc1	0%	-9%	-2%	-16	6%	0%
CCn1cc(S(=O)(=O)c2ccc(Cl)cc2)c(=O)c2cc(OC)ccc21	0%	3%	-11%	-9	-9%	24%
COc1cc2ccccc2cc1C(=O)NC1CCC(C)CC1 (centres undefined)	8%	-62%	?	-51*	?	2%
Cn1c(=O)oc2cc(S(=O)(=O)NC(Cc3ccccc3)C(=O)NCc3ccccc3Cl)ccc21 (centres undefined)	nt	-13%	-20%	nt	nt	nt
Cc1noc(-c2ccc(C(F)(F)F)cc2)c1NC(=O)Nc1ccc(Cl)cc1	?	3.7µM*	4.6µM*	-53*	?	?
COc1ccccc1OCC(=O)N/N=C/c1c(O)ccc2ccccc12	nt	nt	nt	nt	-21%	nt
O=[N+]([O-])c1ccc(/C=N/Nc2cc(Cl)nc(-c3ccccc3)n2)cc1	19%	?	?	-1	11%	13%
COc1cc(NC(=S)NC(=O)c2ccc(C(C)(C)C)cc2)ccc1NC(=O)c1cccs1	?	18µM*	?	-2	8%	?
Cn1c(=O)c2cc(NC(=S)NC3CCCCC3)ccc2n1Cc1cccc(C(F)(F)F)c1	-15%	?	?	-27	nt	-17%
O=C(CSc1cn(CC(=O)N2CCOCC2)c2ccccc12)Nc1ccccc1F	nt	-5%	-1%	nt	nt	nt
COc1cc(NC(=O)c2cc3cc4cc(OC)ccc4nc3o2)cc(OC)c1	nt	?	-25%	nt	nt	nt
CC12CCC(=O)N1C(C(=O)Nc1nc3ccc(F)cc3s1)CS2 (centres undefined)	2%	10µM*	-15%	-10	?	0%
CCc1ccc(NC(=S)NCc2ccccc2)cc1	12%	14%	2%	21	?	9%
CC(C)CCN(C(=O)CNC(=O)c1ccco1)C(C(=O)NC1CCCCC1)c1cccnc1 (centres undefined)	-9%	-16%	3%	16	7%	0%
SMILES	HT1080 IDH1KD tx	TDP1 cell noCPT	DT40 TDP1 CPT	IL-1B inflam inh	ELG1 DNA repair	HT1080NT lethal
O=C(CCc1nc2ccccc2c(=O)[nH]1)NCCN1C(=O)S/C(=C\c2ccc(Cl)cc2Cl)C1=O	?	4.6µM*	8.2µM*	17	-11%	-29%
Cc1cc(C)n2c(NC3CCCCC3)c(-c3ccccn3)nc2n1	4%	23µM*	?	43	nt	-7%
CCCCOC(=O)C(C#N)c1nc2ccccc2nc1N1CCOCC1 (centres undefined)	-9%	?	?	?	21µM*	-8%
CCCCNC1=CC(=O)C(=O)c2ccccc21	23µM*	21µM*	8.2µM*	20	9%	-5%
CCNC(=O)CSc1nc2ccccc2c(=O)n1CCCOC(C)C	13%	-12%	-6%	2	?	18%
COc1ccc2nc3sc(C(=O)NCCc4ccc(Cl)cc4)cc3cc2c1	nt	-13%	9%	nt	nt	nt
CCOCCCNC(=O)C(c1ccc(OC)cc1)N(Cc1cccs1)C(=O)c1ccccn1 (centres undefined)	1%	?	-1%	12	-2%	11%
COc1cc(OC)cc(C2=Cc3ccccc3C(CC(=O)c3ccco3)N2c2ccc(-c3cccnc3)cc2)c1 (centres undefined)	1%	18µM*	?	9	nt	-22%
Cc1c(C)n(Cc2ccc(F)cc2)c2ccc(C(=O)NCCN3CCOCC3)cc12	0%	16µM*	?	-9	-12%	-3%
O=C(NCc1ccccc1)c1ccc(CSc2ccccc2)o1	-16%	-17%	-12%	-91*	-8%	-1%
CCOC(=O)C1CCN(c2nc3c(C)cccn3c(=O)c2/C=C(\C#N)S(=O)(=O)c2ccccc2)CC1	-8%	?	-20%	-14	-1%	-11%
Cc1nc(Nc2ccc(Cl)cc2Cl)sc1C(=O)Nc1ccccc1	26%	18µM*	26µM*	-94*	?	18%
Cc1cnc(C(=O)Oc2c(C)ccc(C)c2C)cn1	4%	3%	-7%	-2	7%	-6%
O=c1cc(CN2CCN(C/C=C/c3ccccc3)CC2)c2cc(O)ccc2o1	?	?	?	-54*	-19%	26µM*
S=c1sc2c(N3CCN(Cc4ccccc4)CC3)ncnc2n1-c1ccccc1	10%	23µM*	16µM*	0	-7%	12%

Screens: PubChem, National Center for Advancing Translational Sciences (NCATS)
